From PubChem BioAssay (NCI)
Values joined by “and” are separate entries in the source; they are usually repeats but may differ in a detail not shown here. Identical values can stand only once. This is part of a sample that, as a whole, favours compounds with a hit. Of some 83,000 tested, about 20% had one in any assay.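 Activity criterion: percent growth below 10, measured after cells in 96-well plates were exposed to a single compound concentration for 48 hours.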 Active and inactive are the calls of the source.

Tests used:
Assay in all cases: NCI-60 one-dose screen, 48 h (100 = growth as untreated, 0 = no growth, -100 = all killed)
SK-MEL-2 melanoma = settings: 10 µM unless noted
EKVX NSCLC = settings: 10 µM unless noted
SN12C renal = settings: 10 µM unless noted
UO-31 renal = settings: 10 µM unless noted
TK-10 renal = tested on: TK-10 renal
ACHN renal = settings: 10 µM unless noted
A498 renal = settings: 10 µM unless noted
CCRF-CEM leukemia = settings: 10 µM unless noted
MOLT-4 leukemia = settings: 10 µM unless noted
CAKI-1 renal = settings: 10 µM unless noted

Measured: growth

N#CSc1c[nH]c2ccc(/C=C/C(=O)/C=C(/C=C/c3ccc4[nH]cc(SC#N)c4c3)OB(F)F)cc12
active: SK-MEL-2 melanoma -30.3% | EKVX NSCLC -5.64% | SN12C renal -38.1% | UO-31 renal -99.3% | TK-10 renal; 10 µM unless noted -0.38% | ACHN renal -86.4% | CCRF-CEM leukemia -27.7% | MOLT-4 leukemia -37.9%
inactive: A498 renal 69.1%

O=C1Nc2ccccc2/C1=C/c1cccn1CCCCCn1c2ccccc2c(=O)c2ccccc21
inactive: SK-MEL-2 melanoma 84% | EKVX NSCLC 71.8% | SN12C renal 97.1% | UO-31 renal 49.3% | TK-10 renal; 10 µM unless noted 93.8% | ACHN renal 55.1% | A498 renal 108% | CCRF-CEM leukemia 44.9% | MOLT-4 leukemia 46%

O=C1CCCCN1CCCCC#Cc1cccc(C#Cc2cccnc2)c1
active: CCRF-CEM leukemia -23% | MOLT-4 leukemia -49.9%
inactive: SK-MEL-2 melanoma 96.4% | EKVX NSCLC 93.9% | SN12C renal 90.3% | UO-31 renal 59.1% | TK-10 renal; 10 µM unless noted 229% | ACHN renal 101% | A498 renal 84.3%

CCOC(=O)c1c(-c2ccc(OC)cc2)c(C#N)c2c(C#N)c(N)nn2c1N
inactive: EKVX NSCLC 41.1% | SN12C renal 40.8% | UO-31 renal 47.6% | TK-10 renal; 10 µM unless noted 57.7% | ACHN renal 53.3% | MOLT-4 leukemia 10%
active: SK-MEL-2 melanoma 3.6% | A498 renal -7.96% | CCRF-CEM leukemia 5.96%

Nc1nc(N)c2c(n1)NC(c1ccc(Cl)cc1)CC(c1cccc(Nc3ccncc3)c1)=N2 (centres undefined)
inactive: SK-MEL-2 melanoma 76.3% | EKVX NSCLC 62.1% | SN12C renal 53% | UO-31 renal 90.6% | TK-10 renal; 10 µM unless noted 113% | ACHN renal 73.5% | A498 renal 81.1% | CCRF-CEM leukemia 32.7% | MOLT-4 leukemia 38.1%

Cc1cc(N2CCCCC2)nc(NCc2cc(Nc3ccnc4cc(Cl)ccc34)ccc2F)n1
inactive: EKVX NSCLC 38.6%
active: SK-MEL-2 melanoma -42.7% | SN12C renal -71% | UO-31 renal -46.9% | TK-10 renal; 10 µM unless noted -21.5% | ACHN renal -82% | A498 renal -17.3% | CCRF-CEM leukemia -19.2% | MOLT-4 leukemia -24.8%

Cc1cc2nc(C(Cl)Cl)nc(-c3ccc(Cl)cc3)n2n1
active: EKVX NSCLC -14% | UO-31 renal -8.79% | TK-10 renal; 10 µM unless noted 4.92% | ACHN renal -41.7% | A498 renal -16.9%
inactive: SK-MEL-2 melanoma 49.2% | SN12C renal 36.5% | CCRF-CEM leukemia 29.2% | MOLT-4 leukemia 21.6%

Cc1ccc(C(=O)c2ccc(CC(=O)N=Nc3c(O)[nH]c4ccc(OC(F)(F)F)cc34)n2C)cc1
inactive: SK-MEL-2 melanoma 95.9% | EKVX NSCLC 75.5% | SN12C renal 95% | UO-31 renal 72.7% | TK-10 renal; 10 µM unless noted 137% | ACHN renal 93.8% | A498 renal 86.7% | CCRF-CEM leukemia 99.1% | MOLT-4 leukemia 89.4%

Cn1c(=O)c2c(nc(Nc3cc(=O)[nH]c(=O)[nH]3)n2Cc2ccccc2)n(C)c1=O
active: SK-MEL-2 melanoma -2.98% | A498 renal -13.8%
inactive: EKVX NSCLC 90% | SN12C renal 95.2% | UO-31 renal 79.5% | ACHN renal 100% | CAKI-1 renal 37.9% | CCRF-CEM leukemia 95.1% | MOLT-4 leukemia 92.7%

CC1(Cc2ccccc2)CC2=C(C(=O)O1)C(c1ccccc1)NC(=O)N2 (centres undefined)
inactive: SK-MEL-2 melanoma 107% | EKVX NSCLC 98.7% | SN12C renal 104% | UO-31 renal 79.9% | TK-10 renal; 10 µM unless noted 108% | ACHN renal 101% | A498 renal 117% | CCRF-CEM leukemia 91.1% | MOLT-4 leukemia 46.5%

COc1c(F)cc(-n2c(C(=O)N3CC(F)C3)cc3cccnc32)cc1F
inactive: SK-MEL-2 melanoma 108% | EKVX NSCLC 103% | SN12C renal 97.6% | UO-31 renal 74.2% | TK-10 renal; 10 µM unless noted 99% | ACHN renal 93.2% | A498 renal 107% | CCRF-CEM leukemia 99.1% | MOLT-4 leukemia 97.8%

CC[C@]1(O)CC2CN(CCc3c([nH]c4ccccc34)C(C(=O)OC)(c3cc4c(cc3OC)N(C=O)[C@H]3[C@@](O)(C(=O)OC)[C@H](OC(C)=O)[C@]5(CC)[C@@H]6C[C@@H]6CN6CC[C@]43[C@@H]65)C2)C1 (some centres undefined)
inactive: SK-MEL-2 melanoma 11.6% | EKVX NSCLC 43.4% | SN12C renal 30.1% | UO-31 renal 31.1% | ACHN renal 30.9% | CAKI-1 renal 32.1% | CCRF-CEM leukemia 13.6% | MOLT-4 leukemia 13.1%
active: A498 renal -20%

CCCCSc1ccc2nc(-c3ccc(OCCCN=C(N)N)cc3)cn2c1
inactive: SK-MEL-2 melanoma 48.4% | EKVX NSCLC 95.6% | SN12C renal 88.3% | UO-31 renal 76.6% | TK-10 renal; 10 µM unless noted 110% | ACHN renal 89.2% | A498 renal 89.4% | CCRF-CEM leukemia 53.4% | MOLT-4 leukemia 53.1%

Cc1ccc(NC(=O)c2ccc(CN3CCN(C)CC3)cc2)cc1Nc1nccc(-c2cccnc2)n1
inactive: EKVX NSCLC 84.3% and 90.9% | SN12C renal 94% and 83.7% | UO-31 renal 92.4% and 77.6% | TK-10 renal; 10 µM unless noted 110% and 74.9% | ACHN renal 101% and 82.7% | CAKI-1 renal 100% and 102% | A498 renal 86.3% and 82.5% | CCRF-CEM leukemia 93.4% and 49.7% | MOLT-4 leukemia 82% and 45.1%

CC/C(=C(/c1ccc(Cl)cc1)c1ccc(OCCN2CCOCC2)cc1)c1ccccc1
inactive: SK-MEL-2 melanoma 93.7% | EKVX NSCLC 85.1% | SN12C renal 95.8% | UO-31 renal 86.4% | ACHN renal 98.3% | CAKI-1 renal 69.4% | A498 renal 99.7% | CCRF-CEM leukemia 83.9% | MOLT-4 leukemia 86%

Cc1ccc(-c2nc3nc(-c4ccc(Br)cc4)nc(N4CCCNCC4)c3o2)cc1
active: SN12C renal -77.4% | ACHN renal -95.4% | CAKI-1 renal -50.5% | CCRF-CEM leukemia -64.4% | MOLT-4 leukemia -56.8%
inactive: SK-MEL-2 melanoma 108% | EKVX NSCLC 114% | UO-31 renal 63.4% | A498 renal 80.5%

COc1ccc(Nc2nn3c(SCC(=O)c4ccc(C)cc4)nnc3s2)cc1
inactive: SK-MEL-2 melanoma 98.2% | EKVX NSCLC 99.9% | SN12C renal 101% | UO-31 renal 58.7% | ACHN renal 86.5% | A498 renal 93.7% | CCRF-CEM leukemia 98.1% | MOLT-4 leukemia 85.4%

COc1ccc2nc3cc(Cl)ccc3c(NCCCNCCC(C)O)c2c1 (centres undefined)
active: SK-MEL-2 melanoma -48.2% | EKVX NSCLC -7.41% | SN12C renal -25.9% | UO-31 renal -28.1% | ACHN renal -1.05% | CAKI-1 renal -3.91% | A498 renal -79% | CCRF-CEM leukemia -24% | MOLT-4 leukemia -18.1%

S=c1nc(CS)[nH]c2ccccc12
inactive: SK-MEL-2 melanoma 101% | EKVX NSCLC 84% | SN12C renal 95.4% | UO-31 renal 71.8% | ACHN renal 93.5% | CAKI-1 renal 77.1% | A498 renal 53.2% | CCRF-CEM leukemia 102% | MOLT-4 leukemia 102%

COC(=O)/C=C1/SC(=Nc2ccc([N+](=O)[O-])cc2)N(CCc2c[nH]c3ccccc23)C1=O
active: CCRF-CEM leukemia 8.51% | MOLT-4 leukemia -2.1%
inactive: SK-MEL-2 melanoma 68.1% | EKVX NSCLC 87.2% | SN12C renal 58.8% | UO-31 renal 48.8% | ACHN renal 64.6% | CAKI-1 renal 73.1% | A498 renal 78.2%

Cc1nc(Nc2ncc(C(=O)Nc3c(C)cccc3Cl)s2)cc(N2CCN(CCO)CC2)n1
active: UO-31 renal -0.429% and -14.3% | TK-10 renal; 10 µM unless noted -7.96% and -61.7% | ACHN renal 1.96% and -15.4% | CAKI-1 renal -44.3% and -28.7% | A498 renal -24.2% and -40.1%
inactive: EKVX NSCLC 41.5% and 33.2% | SN12C renal 24% and 18.3% | CCRF-CEM leukemia 77.3% and 41.6% | MOLT-4 leukemia 66.1% and 29.6%

O=c1oc2c(Br)cc(Br)cc2cc1-c1cc(-c2ccc(-c3cc(-c4cc5cc(Br)cc(Br)c5oc4=O)nc(-c4cc5cc(Br)cc(Br)c5oc4=O)c3)cc2)cc(-c2cc3cc(Br)cc(Br)c3oc2=O)n1
inactive: SK-MEL-2 melanoma 101% | EKVX NSCLC 105% | SN12C renal 107% | UO-31 renal 80.6% | ACHN renal 103% | CAKI-1 renal 110% | A498 renal 95.9% | CCRF-CEM leukemia 101% | MOLT-4 leukemia 102%

COc1ccc(/C=C2/C(=O)N=C3N2NC(c2ccccc2)=CN3c2ccccc2)cc1
inactive: SK-MEL-2 melanoma 106% | EKVX NSCLC 103% | SN12C renal 96% | UO-31 renal 77.4% | ACHN renal 96.2% | CAKI-1 renal 88.4% | A498 renal 107% | CCRF-CEM leukemia 101% | MOLT-4 leukemia 106%

CC(C)(C)CC(N)=O
inactive: SK-MEL-2 melanoma 102% | SN12C renal 102% | UO-31 renal 104% | TK-10 renal; 10 µM 100% | TK-10 renal; 100 µM 105% and 103% | ACHN renal 96.9% | CAKI-1 renal 94.4% | A498 renal 90.7% | CCRF-CEM leukemia 102% | MOLT-4 leukemia 108%

CCCCCCCCCCCCCCCC[N+](C)(C)CCN(Cc1ccc(OC)cc1)c1ncccn1
-52% (active) and 23.9% (inactive): MOLT-4 leukemia
-53.1% (active) and 23.7% (inactive): CCRF-CEM leukemia
inactive: SK-MEL-2 melanoma 59.8% | ACHN renal 45.7% and 67% | CAKI-1 renal 44.1%
9.57% (active) and 80.3% (inactive): UO-31 renal
active: EKVX NSCLC -84.6% | A498 renal -70.4%
-57.9% (active) and 34% (inactive): SN12C renal

COc1cc2nc3cc([N+](=O)[O-])ccc3c(NCCNCC(C)(C)O)c2cc1OC
inactive: UO-31 renal 27.7% | CAKI-1 renal 16.1%
active: SK-MEL-2 melanoma -45.5% | EKVX NSCLC 7.08% | SN12C renal -17.1% | ACHN renal 6.39% | A498 renal -48.8% | CCRF-CEM leukemia 0.0876% | MOLT-4 leukemia 5.85%
